# From article PMC7862700, “An all-to-all approach to the identification of sequence-specific readers for epigenetic DNA modifications on cytosine”
# How the values were obtained:
# Experiment in all cases: DAPPL (digital affinity profiling via proximity ligation, sequencing); 10 mM Tris-HCl pH 7.5, 50 mM NaCl, 1 mM DTT, 4% glycerol, room temperature, 30 min; GST-TFs on glutathione beads, 16-mer random dsDNA library, 0.1% formaldehyde crosslink after washing; high values mean tight binding
# FLI1 = target: T1, FLI1 (Homo sapiens, UniProt Q01543 1-452); settings: protein: recombinant; tags: N-terminal GST; dsDNA, one strand shown
# T1 sequence: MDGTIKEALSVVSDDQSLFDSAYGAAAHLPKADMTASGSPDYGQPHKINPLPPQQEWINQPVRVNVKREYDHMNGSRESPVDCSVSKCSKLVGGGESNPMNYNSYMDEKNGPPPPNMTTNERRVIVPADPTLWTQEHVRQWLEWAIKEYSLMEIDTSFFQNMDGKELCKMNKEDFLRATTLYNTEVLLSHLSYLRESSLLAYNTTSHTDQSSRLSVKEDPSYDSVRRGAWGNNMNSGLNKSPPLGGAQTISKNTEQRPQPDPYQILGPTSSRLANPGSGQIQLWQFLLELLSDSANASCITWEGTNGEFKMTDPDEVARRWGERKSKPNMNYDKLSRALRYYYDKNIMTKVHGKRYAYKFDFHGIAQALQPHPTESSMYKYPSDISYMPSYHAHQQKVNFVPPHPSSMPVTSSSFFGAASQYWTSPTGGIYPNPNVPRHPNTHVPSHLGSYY
# How it was run: (§1)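 A tag-only sample was pooled with DNA-barcoded human transcription factors that had been expressed in yeast as GST fusions and captured on glutathione beads. The pools were incubated for 30 min at room temperature with 200 nmole of a random double-stranded 16-mer DNA library in Tris/NaCl/DTT/glycerol buffer, then washed, crosslinked with 0.1% formaldehyde, proximity-ligated (BsaI/T4 ligase, 1 h, 37 °C), PCR-amplified and sequenced on an Illumina NextSeq500. Binding signal is each hexamer's read frequency for a factor divided by its frequency for the tag-only sample.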
# ELK1 = target: T2, ELK1 (Homo sapiens, UniProt P19419 1-428); settings: protein: recombinant; tags: N-terminal GST; dsDNA, one strand shown
# T2 sequence: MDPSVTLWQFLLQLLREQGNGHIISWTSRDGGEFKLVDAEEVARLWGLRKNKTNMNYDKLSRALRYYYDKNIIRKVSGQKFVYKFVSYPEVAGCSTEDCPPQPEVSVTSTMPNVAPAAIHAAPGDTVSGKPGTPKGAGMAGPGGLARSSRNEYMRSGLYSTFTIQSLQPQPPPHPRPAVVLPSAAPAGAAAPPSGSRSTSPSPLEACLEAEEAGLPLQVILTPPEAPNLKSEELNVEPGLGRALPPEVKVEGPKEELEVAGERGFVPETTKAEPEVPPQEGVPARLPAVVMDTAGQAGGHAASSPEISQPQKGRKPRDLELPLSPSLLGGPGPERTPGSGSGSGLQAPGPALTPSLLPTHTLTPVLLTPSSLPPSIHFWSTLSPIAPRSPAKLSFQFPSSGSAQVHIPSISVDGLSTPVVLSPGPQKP
# How it was run: as §1
# GABPA = target: T3, GABPA (Homo sapiens, UniProt Q06546 1-454); settings: protein: recombinant; tags: N-terminal GST; dsDNA, one strand shown
# T3 sequence: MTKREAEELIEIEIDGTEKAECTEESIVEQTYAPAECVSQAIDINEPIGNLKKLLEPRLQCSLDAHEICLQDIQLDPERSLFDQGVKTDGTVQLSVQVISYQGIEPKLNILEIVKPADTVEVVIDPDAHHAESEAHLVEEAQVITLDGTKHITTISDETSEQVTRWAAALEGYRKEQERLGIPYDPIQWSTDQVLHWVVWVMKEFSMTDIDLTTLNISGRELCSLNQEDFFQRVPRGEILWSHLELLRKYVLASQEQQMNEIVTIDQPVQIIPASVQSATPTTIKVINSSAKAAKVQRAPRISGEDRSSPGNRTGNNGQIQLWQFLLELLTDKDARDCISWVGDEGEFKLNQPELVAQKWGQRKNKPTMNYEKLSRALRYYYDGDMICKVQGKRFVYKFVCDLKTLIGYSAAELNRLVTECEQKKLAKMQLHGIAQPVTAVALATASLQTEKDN
# How it was run: as §1
# ERG = target: T4, ERG (Homo sapiens, UniProt P11308 1-479); settings: protein: recombinant; tags: N-terminal GST; dsDNA, one strand shown
# T4 sequence: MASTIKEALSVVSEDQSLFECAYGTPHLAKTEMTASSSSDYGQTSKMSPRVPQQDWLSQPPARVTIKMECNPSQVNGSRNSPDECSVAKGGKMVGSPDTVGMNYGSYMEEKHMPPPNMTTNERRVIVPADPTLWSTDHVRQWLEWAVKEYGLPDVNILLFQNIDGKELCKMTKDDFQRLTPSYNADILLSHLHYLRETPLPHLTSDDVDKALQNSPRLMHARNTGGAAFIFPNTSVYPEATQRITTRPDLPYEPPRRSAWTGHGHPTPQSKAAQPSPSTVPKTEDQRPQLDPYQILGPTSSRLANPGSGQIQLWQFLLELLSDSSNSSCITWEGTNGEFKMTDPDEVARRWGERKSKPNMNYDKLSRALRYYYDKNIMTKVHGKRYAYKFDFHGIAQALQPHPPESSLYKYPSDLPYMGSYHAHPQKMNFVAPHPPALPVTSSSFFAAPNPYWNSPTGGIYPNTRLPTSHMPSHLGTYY
# How it was run: as §1
# ELF1 = ELF1 (Homo sapiens, UniProt P32519 1-619); settings: protein: recombinant; tags: N-terminal GST; dsDNA, one strand shown
# How it was run: as §1
# EHF = target: T5, EHF (Homo sapiens, UniProt Q9NZC4 1-300); settings: protein: recombinant; tags: N-terminal GST; dsDNA, one strand shown
# T5 sequence: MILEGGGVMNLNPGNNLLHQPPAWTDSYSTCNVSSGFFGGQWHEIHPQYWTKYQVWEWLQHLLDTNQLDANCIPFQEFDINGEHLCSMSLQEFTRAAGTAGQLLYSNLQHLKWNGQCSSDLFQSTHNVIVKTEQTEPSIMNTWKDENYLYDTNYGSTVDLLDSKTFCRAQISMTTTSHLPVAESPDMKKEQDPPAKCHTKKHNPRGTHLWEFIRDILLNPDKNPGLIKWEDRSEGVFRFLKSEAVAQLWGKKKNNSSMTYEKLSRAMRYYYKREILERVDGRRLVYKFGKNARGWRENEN
# How it was run: as §1
# SPI1 = SPI1 (Homo sapiens, UniProt P17947 1-270); settings: protein: recombinant; tags: N-terminal GST; dsDNA, one strand shown
# How it was run: as §1
# SPIB = SPIB (Homo sapiens, UniProt Q01892 1-262); settings: protein: recombinant; tags: N-terminal GST; dsDNA, one strand shown
# How it was run: as §1
# ELK3 = target: T6, ELK3 (Homo sapiens, UniProt P41970 1-407); settings: protein: recombinant; tags: N-terminal GST; dsDNA, one strand shown
# T6 sequence: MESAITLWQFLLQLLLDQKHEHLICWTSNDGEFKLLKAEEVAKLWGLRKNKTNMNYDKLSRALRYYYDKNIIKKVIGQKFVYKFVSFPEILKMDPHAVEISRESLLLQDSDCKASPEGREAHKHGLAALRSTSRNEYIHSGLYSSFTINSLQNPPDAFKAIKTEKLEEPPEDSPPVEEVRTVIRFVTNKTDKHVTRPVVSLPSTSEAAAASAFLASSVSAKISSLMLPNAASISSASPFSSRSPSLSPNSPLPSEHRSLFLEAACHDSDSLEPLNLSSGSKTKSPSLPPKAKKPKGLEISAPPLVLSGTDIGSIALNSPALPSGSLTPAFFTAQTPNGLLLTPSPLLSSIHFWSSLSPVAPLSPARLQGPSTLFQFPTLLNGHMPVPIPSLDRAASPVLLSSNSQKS
# How it was run: as §1
# FEV = target: T7, FEV (Homo sapiens, UniProt Q99581 1-238); settings: protein: recombinant; tags: N-terminal GST; dsDNA, one strand shown
# T7 sequence: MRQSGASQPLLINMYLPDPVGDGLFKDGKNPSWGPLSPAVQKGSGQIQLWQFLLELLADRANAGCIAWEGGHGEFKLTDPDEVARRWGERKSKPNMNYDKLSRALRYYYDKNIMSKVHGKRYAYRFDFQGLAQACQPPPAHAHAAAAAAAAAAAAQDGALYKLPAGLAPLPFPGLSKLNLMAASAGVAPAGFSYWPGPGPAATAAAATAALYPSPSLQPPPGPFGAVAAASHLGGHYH
# How it was run: as §1
# ETV5 = ETV5 (Homo sapiens, UniProt P41161 1-510); settings: protein: recombinant; tags: N-terminal GST; dsDNA, one strand shown
# How it was run: as §1
# HSF1 = HSF1 (Homo sapiens, UniProt Q00613 1-529); settings: protein: recombinant; tags: N-terminal GST; chain copies: 3; dsDNA, one strand shown
# How it was run: as §1
# SPIC = target: T8, SPIC (Homo sapiens, UniProt Q8N5J4 1-248); settings: protein: recombinant; tags: N-terminal GST; dsDNA, one strand shown
# T8 sequence: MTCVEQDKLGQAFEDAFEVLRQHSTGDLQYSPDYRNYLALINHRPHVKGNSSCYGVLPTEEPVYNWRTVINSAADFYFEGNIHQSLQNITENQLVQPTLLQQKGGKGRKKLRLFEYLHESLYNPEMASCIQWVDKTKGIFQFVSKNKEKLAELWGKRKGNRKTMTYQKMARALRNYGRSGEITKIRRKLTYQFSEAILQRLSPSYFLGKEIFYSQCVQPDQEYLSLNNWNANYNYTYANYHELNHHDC
# How it was run: as §1
# ELF4 = ELF4 (Homo sapiens, UniProt Q99607 1-663); settings: protein: recombinant; tags: N-terminal GST; dsDNA, one strand shown
# How it was run: as §1
# ELK4 = target: T9, ELK4 (Homo sapiens, UniProt P28324-2 1-405); settings: protein: recombinant; tags: N-terminal GST; dsDNA, one strand shown
# T9 sequence: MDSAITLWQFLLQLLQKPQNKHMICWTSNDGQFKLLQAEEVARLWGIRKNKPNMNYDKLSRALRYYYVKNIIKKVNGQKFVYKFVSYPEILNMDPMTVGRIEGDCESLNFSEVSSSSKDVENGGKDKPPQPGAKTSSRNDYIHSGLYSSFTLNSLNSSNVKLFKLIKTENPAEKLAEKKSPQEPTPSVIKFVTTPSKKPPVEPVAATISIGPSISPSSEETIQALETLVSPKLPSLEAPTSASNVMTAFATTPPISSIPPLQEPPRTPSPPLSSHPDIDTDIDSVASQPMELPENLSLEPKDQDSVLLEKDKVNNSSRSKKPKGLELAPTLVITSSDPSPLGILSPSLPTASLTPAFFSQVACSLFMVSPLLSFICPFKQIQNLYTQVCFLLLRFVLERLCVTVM
# How it was run: as §1
# ETV2 = target: T10, ETV2 (Homo sapiens, UniProt O00321 1-342); settings: protein: recombinant; tags: N-terminal GST; dsDNA, one strand shown
# T10 sequence: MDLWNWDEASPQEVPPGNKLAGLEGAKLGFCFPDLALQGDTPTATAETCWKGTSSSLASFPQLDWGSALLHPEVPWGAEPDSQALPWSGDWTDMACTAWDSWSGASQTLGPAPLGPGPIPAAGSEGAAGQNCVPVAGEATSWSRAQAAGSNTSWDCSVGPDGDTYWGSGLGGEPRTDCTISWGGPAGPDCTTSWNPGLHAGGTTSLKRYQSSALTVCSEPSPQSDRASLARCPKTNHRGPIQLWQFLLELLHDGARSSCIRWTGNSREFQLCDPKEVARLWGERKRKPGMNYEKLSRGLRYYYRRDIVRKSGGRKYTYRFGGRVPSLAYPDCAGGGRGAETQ
# How it was run: as §1
# ELF3 = target: T11, ELF3 (Homo sapiens, UniProt P78545 1-371); settings: protein: recombinant; tags: N-terminal GST; dsDNA, one strand shown
# T11 sequence: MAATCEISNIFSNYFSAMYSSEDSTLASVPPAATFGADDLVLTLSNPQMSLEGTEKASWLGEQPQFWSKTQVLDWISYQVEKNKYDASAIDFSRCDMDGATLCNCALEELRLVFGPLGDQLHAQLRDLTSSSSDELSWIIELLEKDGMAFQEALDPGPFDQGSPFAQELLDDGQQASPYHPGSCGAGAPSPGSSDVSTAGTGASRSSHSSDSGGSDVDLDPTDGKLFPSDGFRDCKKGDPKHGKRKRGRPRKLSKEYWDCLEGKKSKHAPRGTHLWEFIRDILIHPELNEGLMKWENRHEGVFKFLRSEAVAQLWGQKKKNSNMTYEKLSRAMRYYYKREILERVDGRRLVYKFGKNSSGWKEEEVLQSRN
# How it was run: as §1
# CRX = CRX (Homo sapiens, UniProt O43186 1-299); settings: protein: recombinant; tags: N-terminal GST; dsDNA, one strand shown
# How it was run: as §1
# ETV1 = ETV1 (Homo sapiens, UniProt P50549 1-477); settings: protein: recombinant; tags: N-terminal GST; dsDNA, one strand shown
# How it was run: as §1
# Sequence of ELF1 (P32519 whole entry): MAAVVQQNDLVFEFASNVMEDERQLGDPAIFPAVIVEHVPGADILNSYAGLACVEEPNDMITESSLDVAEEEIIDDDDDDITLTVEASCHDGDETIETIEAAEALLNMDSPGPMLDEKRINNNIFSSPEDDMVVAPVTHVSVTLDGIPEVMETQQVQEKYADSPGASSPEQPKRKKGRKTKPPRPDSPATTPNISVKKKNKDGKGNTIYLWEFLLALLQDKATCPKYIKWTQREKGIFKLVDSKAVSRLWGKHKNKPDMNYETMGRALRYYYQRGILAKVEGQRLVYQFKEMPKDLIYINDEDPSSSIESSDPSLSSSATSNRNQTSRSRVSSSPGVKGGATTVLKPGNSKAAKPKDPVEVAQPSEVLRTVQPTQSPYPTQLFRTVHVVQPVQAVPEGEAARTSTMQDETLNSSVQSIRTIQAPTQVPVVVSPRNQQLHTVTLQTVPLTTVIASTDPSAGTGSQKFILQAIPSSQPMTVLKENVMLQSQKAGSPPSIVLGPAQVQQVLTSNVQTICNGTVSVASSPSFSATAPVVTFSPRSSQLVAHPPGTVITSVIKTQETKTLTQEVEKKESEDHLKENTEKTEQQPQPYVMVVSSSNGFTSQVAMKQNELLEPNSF
# Sequence of HSF1 (Q00613 whole entry): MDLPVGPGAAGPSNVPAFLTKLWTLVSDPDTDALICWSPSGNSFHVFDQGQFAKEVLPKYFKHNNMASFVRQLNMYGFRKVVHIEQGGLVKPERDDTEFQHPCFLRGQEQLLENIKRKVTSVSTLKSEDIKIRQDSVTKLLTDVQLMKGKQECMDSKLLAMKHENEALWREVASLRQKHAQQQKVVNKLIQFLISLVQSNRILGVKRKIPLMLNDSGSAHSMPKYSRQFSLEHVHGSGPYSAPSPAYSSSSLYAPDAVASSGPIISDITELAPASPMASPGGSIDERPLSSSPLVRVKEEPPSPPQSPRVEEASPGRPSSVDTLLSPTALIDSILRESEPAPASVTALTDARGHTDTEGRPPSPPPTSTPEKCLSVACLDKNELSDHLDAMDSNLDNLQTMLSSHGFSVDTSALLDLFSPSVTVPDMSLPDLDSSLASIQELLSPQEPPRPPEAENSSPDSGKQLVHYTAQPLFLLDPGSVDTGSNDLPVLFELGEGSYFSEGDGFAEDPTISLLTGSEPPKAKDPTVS
# Sequence of ELF4 (Q99607 whole entry): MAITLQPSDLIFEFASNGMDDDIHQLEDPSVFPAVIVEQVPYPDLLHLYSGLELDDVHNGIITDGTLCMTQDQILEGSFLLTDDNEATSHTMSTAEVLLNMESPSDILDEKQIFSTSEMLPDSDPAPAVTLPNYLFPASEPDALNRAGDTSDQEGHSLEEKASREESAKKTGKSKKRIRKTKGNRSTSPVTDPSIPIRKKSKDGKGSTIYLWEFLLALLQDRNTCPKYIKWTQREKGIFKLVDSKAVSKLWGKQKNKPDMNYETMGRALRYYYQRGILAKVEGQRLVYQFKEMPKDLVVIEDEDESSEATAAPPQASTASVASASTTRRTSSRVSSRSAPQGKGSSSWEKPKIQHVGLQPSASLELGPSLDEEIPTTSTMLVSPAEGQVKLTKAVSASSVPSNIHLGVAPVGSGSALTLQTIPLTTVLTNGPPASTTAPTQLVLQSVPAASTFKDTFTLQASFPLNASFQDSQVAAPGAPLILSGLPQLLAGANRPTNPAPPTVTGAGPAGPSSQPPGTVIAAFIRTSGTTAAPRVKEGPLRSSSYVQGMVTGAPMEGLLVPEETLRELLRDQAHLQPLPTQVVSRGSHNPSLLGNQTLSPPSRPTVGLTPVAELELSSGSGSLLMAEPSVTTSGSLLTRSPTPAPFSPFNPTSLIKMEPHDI
# Sequence of CRX (O43186 whole entry): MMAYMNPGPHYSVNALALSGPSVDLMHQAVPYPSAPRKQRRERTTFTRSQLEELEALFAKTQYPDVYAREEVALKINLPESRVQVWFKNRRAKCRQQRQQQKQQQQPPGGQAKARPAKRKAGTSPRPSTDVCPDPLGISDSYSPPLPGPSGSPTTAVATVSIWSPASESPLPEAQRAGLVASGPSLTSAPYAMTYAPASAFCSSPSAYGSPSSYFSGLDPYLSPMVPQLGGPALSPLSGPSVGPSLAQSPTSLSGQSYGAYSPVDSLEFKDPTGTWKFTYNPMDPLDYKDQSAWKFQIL
# Sequence of SPIB (Q01892 whole entry): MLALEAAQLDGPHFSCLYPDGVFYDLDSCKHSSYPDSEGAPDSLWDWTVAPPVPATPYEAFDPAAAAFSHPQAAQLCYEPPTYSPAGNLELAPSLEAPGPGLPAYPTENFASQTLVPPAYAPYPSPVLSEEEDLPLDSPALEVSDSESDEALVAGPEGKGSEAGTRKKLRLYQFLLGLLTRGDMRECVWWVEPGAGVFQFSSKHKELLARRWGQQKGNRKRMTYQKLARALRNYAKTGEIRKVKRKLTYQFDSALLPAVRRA
# Sequence of ETV1 (P50549 whole entry): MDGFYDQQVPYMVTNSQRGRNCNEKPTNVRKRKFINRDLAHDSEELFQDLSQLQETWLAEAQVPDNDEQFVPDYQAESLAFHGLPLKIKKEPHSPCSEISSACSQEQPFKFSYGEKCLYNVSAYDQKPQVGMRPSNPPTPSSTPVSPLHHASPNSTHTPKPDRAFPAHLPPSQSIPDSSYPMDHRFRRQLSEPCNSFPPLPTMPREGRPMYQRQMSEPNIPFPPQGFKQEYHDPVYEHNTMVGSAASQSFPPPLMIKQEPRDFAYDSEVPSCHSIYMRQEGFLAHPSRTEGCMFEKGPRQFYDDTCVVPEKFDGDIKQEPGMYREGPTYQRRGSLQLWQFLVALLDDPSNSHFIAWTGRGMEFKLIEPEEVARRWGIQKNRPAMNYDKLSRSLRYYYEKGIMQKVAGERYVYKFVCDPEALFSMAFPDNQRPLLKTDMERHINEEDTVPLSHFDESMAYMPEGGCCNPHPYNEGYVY
# Sequence of ETV5 (P41161 whole entry): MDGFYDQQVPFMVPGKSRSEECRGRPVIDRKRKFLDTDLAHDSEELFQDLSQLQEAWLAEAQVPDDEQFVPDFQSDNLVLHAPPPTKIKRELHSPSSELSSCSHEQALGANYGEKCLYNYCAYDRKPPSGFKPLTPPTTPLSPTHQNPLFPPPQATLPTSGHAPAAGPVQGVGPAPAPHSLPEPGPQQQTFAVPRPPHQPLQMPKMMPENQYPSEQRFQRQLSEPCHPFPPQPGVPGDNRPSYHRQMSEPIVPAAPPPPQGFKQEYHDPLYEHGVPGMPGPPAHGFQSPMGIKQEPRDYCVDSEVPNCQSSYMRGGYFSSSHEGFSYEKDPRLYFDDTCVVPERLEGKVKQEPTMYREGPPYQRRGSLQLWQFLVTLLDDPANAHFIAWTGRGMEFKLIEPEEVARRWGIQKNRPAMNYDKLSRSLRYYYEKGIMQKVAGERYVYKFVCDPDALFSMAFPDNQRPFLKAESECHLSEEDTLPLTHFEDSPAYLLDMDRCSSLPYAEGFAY
sequence,measurement,setting,value
ATACCT,binding signal,FLI1,"1.13 fold enrichment (6-mer frequency, TF over GST control)"
same,binding signal,ELK1,"1.18 fold enrichment (6-mer frequency, TF over GST control)"
same,binding signal,GABPA,"1.07 fold enrichment (6-mer frequency, TF over GST control)"
same,binding signal,ERG,"1.05 fold enrichment (6-mer frequency, TF over GST control)"
same,binding signal,ELF1,"1.13 fold enrichment (6-mer frequency, TF over GST control)"
same,binding signal,EHF,"1.08 fold enrichment (6-mer frequency, TF over GST control)"
same,binding signal,SPI1,"1.04 fold enrichment (6-mer frequency, TF over GST control)"
same,binding signal,SPIB,"1.1 fold enrichment (6-mer frequency, TF over GST control)"
same,binding signal,ELK3,"1.08 fold enrichment (6-mer frequency, TF over GST control)"
same,binding signal,FEV,"1.04 fold enrichment (6-mer frequency, TF over GST control)"
same,binding signal,ETV5,"1.01 fold enrichment (6-mer frequency, TF over GST control)"
same,binding signal,HSF1,"1.01 fold enrichment (6-mer frequency, TF over GST control)"
same,binding signal,SPIC,"1.11 fold enrichment (6-mer frequency, TF over GST control)"
same,binding signal,ELF4,"1.1 fold enrichment (6-mer frequency, TF over GST control)"
same,binding signal,ELK4,"1.1 fold enrichment (6-mer frequency, TF over GST control)"
same,binding signal,ETV2,"1.09 fold enrichment (6-mer frequency, TF over GST control)"
same,binding signal,ELF3,"1.08 fold enrichment (6-mer frequency, TF over GST control)"
same,binding signal,CRX,"1.12 fold enrichment (6-mer frequency, TF over GST control)"
same,binding signal,ETV1,"1.15 fold enrichment (6-mer frequency, TF over GST control)"
